According to PubChem BioAssay AID1159580 (chemical genetic matrix, 2015):
Several values for one entry are separate records, joined by “and”; a condition that tells them apart may be missing. Equal entries are not always repeated. Out of some 5,500 compounds screened, about 2,000 (36%) were called active. About 18% were inconclusive and are not listed. Rule as the data show it: active = normalized growth mostly below about 0.91 (no sharp cut-off); inconclusive = no clear call, values can overlap the other calls; inactive = mostly above about 0.92. The list shows a part of the results.

Assay: chemical genetic growth profiling, strain panel (AID 1159580);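 also: tested at 20 µM; growth read once vehicle control cultures reached saturation at 30 °C; 1 = growth at the plate median or of vehicle wells; lower values mean less growth of the strain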
Settings: S. cerevisiae deletion strains, growth OD

Measured: normalized growth

CCNC(=O)CC[C@H](N)C(=O)O
inactive: locus YAL021C, strain ccr4, active compounds read low 0.995 | locus YAL026C, strain drs2, active compounds read low 1 | locus YAL030W, strain snc1, active compounds read low 0.998 | locus YBL061C, strain skt5, active compounds read low 0.993 | locus YBR009C, strain hhf1, active compounds read low 1.02 | locus YBR021W, strain FUR4, active compounds read low 1.03 | locus YBR023C, strain chs3, active compounds read low 0.993 | locus YBR171W, strain sec66, active compounds read low 1 | locus YBR229C, strain ROT2, active compounds read low 0.991 | locus YBR231C, strain swc5, active compounds read low 0.997 | locus YBR279W, strain paf1, active compounds read low 1 | locus YCL011C, strain gbp2, active compounds read low 1 | locus YCL016C, strain dcc1, active compounds read low 0.996 | locus YCL029C, strain bik1, active compounds read low 0.988 | locus YCL061C, strain MRC1, active compounds read low 1 | locus YCL069W, strain vba3, active compounds read low 1.01 | locus YCR088W, strain abp1, active compounds read low 1 | locus YDL005C, strain med2, active compounds read low 0.986 | locus YDL035C, strain GPR1, active compounds read low 1.04 | locus YDL040C, strain nat1, active compounds read low 0.998 | locus YDL074C, strain BRE1, active compounds read low 1.02 | locus YDL101C, strain DUN1, active compounds read low 0.965 | locus YDL134C, strain PPH21, active compounds read low 1.01 | locus YDL185W, strain tfp1, active compounds read low 0.996 | locus YDL192W, strain arf1, active compounds read low 1 | locus YDR001C, strain nth1, active compounds read low 0.997 | locus YDR069C, strain doa4, active compounds read low 1.03 | locus YDR101C, strain arx1, active compounds read low 1 | locus YDR137W, strain rgp1, active compounds read low 1.01 | locus YDR159W, strain sac3, active compounds read low 0.992 | locus YDR162C, strain NBP2, active compounds read low 1.03 | locus YDR195W, strain ref2 0.994 | locus YDR297W, strain sur2, active compounds read low 0.99 | locus YDR318W, strain mcm21, active compounds read low 0.999 | locus YDR334W, strain swr1, active compounds read low 1 | locus YDR335W, strain msn5, active compounds read low 1 | locus YDR388W, active compounds read low 1 | locus YDR392W, strain spt3, active compounds read low 0.991 | locus YDR502C, strain sam2, active compounds read low 0.999 | locus YEL003W, strain gim4, active compounds read low 1.01 | locus YEL037C, strain rad23, active compounds read low 0.996 | locus YEL061C, strain CIN8 (second series), active compounds read low 1 | locus YEL061C, strain CIN8, active compounds read low 0.999 | locus YER015W, strain faa2, active compounds read low 1.01 | locus YER016W, strain bim1, active compounds read low 0.991 | locus YER110C, active compounds read low 0.981 | locus YER111C, strain swi4, active compounds read low 1 | locus YER155C, strain BEM2 (second series), active compounds read low 0.99 | locus YER155C, strain BEM2, active compounds read low 0.974 | locus YER167W, strain BCK2, active compounds read low 0.995 | locus YFR010W, strain ubp6, active compounds read low 1 | locus YGL078C, strain dbp3, active compounds read low 0.988 | locus YGL086W, strain mad1, active compounds read low 1 | locus YGL167C, strain pmr1, active compounds read low 0.997 | locus YGL173C, strain kem1, active compounds read low 0.996 | locus YGL227W, strain vid30, active compounds read low 0.992 | locus YGL240W, strain doc1, active compounds read low 1 | locus YGL248W, strain PDE1, active compounds read low 1 | locus YGL253W, strain hxk2, active compounds read low 1 | locus YGR135W, strain pre9, active compounds read low 1.01 | locus YGR252W, strain gcn5, active compounds read low 1.04 | locus YHR013C, strain ard1, active compounds read low 0.987 | locus YHR027C, strain rpn1, active compounds read low 1.01 | locus YHR030C, strain SLT2, active compounds read low 0.999 and 1.01 | locus YHR079C, strain IRE1 (second series), active compounds read low 0.997 | locus YHR079C, strain IRE1, active compounds read low 1.04 | locus YHR094C, strain hxt1, active compounds read low 0.989 | locus YHR129C, strain ARP1, active compounds read low 0.995 | locus YHR142W, strain chs7, active compounds read low 1.01 | locus YHR200W, strain rpn10, active compounds read low 0.994 | locus YIL066C, strain RNR3, active compounds read low 1.04 | locus YIL073C, strain SPO22, active compounds read low 0.979 | locus YIL125W, strain kgd1, active compounds read low 0.995 | locus YIR030C, strain dcg1, active compounds read low 0.994 | locus YJL092W, strain hpr5, active compounds read low 0.993 | locus YJL095W, strain BCK1 (second series), active compounds read low 0.99 | locus YJL095W, strain BCK1, active compounds read low 1 and 1.04 | locus YJL115W, strain asf1, active compounds read low 0.999 | locus YJL129C, strain trk1, active compounds read low 0.999 | locus YJL134W, strain LCB3, active compounds read low 0.998 | locus YJL154C, strain vps35, active compounds read low 1 | locus YJL164C, strain tpk1, active compounds read low 1.01 | locus YJL166W, strain qcr8, active compounds read low 1 | locus YJL168C, strain set2, active compounds read low 0.991 | locus YJL187C, strain SWE1 (second series), active compounds read low 0.996 | locus YJR043C, strain POL32, active compounds read low 1.05 | locus YJR066W, strain TOR1, active compounds read low 0.958 | locus YJR075W, strain HOC1, active compounds read low 0.995 | locus YKL009W, strain mrt4, active compounds read low 0.986 | locus YKL068W, active compounds read low 0.987 | locus YKL085W, strain MDH1 (second series), active compounds read low 1.02 | locus YKL085W, strain MDH1, active compounds read low 1.02 | locus YKL160W, strain elf1, active compounds read low 0.999 | locus YKR001C, strain vps1, active compounds read low 1 | locus YKR026C, strain gcn3, active compounds read low 1 | locus YKR091W, strain srl3, active compounds read low 1 | locus YLL001W, strain dnm1, active compounds read low 0.997 | locus YLL026W, active compounds read low 0.993 | locus YLL041C, strain sdh2, active compounds read low 1 | locus YLR027C, strain aat2, active compounds read low 0.997 | locus YLR039C, strain RIC1, active compounds read low 1.03 | locus YLR058C, strain SHM2, active compounds read low 0.998 | locus YLR102C, strain apc9, active compounds read low 0.987 | locus YLR113W, strain HOG1, active compounds read low 1.02 | locus YLR221C, strain rsa3, active compounds read low 1.01 | locus YLR258W, strain gsy2, active compounds read low 0.994 | locus YLR262C, strain YPT6 (second series), active compounds read low 0.984 | locus YLR262C, strain YPT6, active compounds read low 1.04 | locus YLR268W, strain sec22, active compounds read low 0.986 | locus YLR320W, strain mms22, active compounds read low 0.999 | locus YLR330W, strain CHS5, active compounds read low 1.01 | locus YLR342W, strain FKS1 (second series), active compounds read low 1.03 | locus YLR342W, strain FKS1, active compounds read low 1.02 | locus YLR357W, strain rsc2, active compounds read low 0.962 | locus YLR370C, strain arc18, active compounds read low 1 | locus YLR371W, strain rom2, active compounds read low 0.989 | locus YLR384C, strain iki3, active compounds read low 0.982 | locus YLR418C, strain cdc73, active compounds read low 1.02 | locus YML016C, strain PPZ1, active compounds read low 0.993 | locus YML032C, strain rad52, active compounds read low 1.01 | locus YML120C, strain ndi1, active compounds read low 1 | locus YML124C, strain tub3, active compounds read low 0.996 | locus YMR058W, strain fet3, active compounds read low 0.999 | locus YMR078C, strain ctf18, active compounds read low 0.996 | locus YMR125W, strain sto1, active compounds read low 0.996 | locus YMR129W, active compounds read low 0.991 | locus YMR205C, strain PFK2, active compounds read low 1.01 | locus YMR223W, strain ubp8, active compounds read low 1.01 | locus YMR231W, strain pep5, active compounds read low 1 | locus YMR263W, strain SAP30, active compounds read low 0.989 | locus YMR307W, strain GAS1, active compounds read low 1.06 | locus YNL067W, strain RPL9B, active compounds read low 0.984 | locus YNL071W, strain lat1, active compounds read low 1 | locus YNL183C, strain NPR1, active compounds read low 0.953 | locus YNL209W, strain ssb2, active compounds read low 1.01 | locus YNL233W, strain BNI4, active compounds read low 1.01 | locus YNL248C, strain rpa49, active compounds read low 1 | locus YNL250W, strain rad50, active compounds read low 0.975 | locus YNL271C, strain bni1, active compounds read low 0.999 | locus YNL298W, strain CLA4, active compounds read low 0.995 | locus YNL307C, strain MCK1, active compounds read low 0.992 | locus YNL322C, strain KRE1 (second series), active compounds read low 0.979 | locus YNR049C, strain mso1, active compounds read low 0.984 | locus YNR052C, strain pop2, active compounds read low 0.998 | locus YOL006C, strain TOP1, active compounds read low 1.07 | locus YOL012C, strain htz1 1.05 | locus YOL147C, strain pex11, active compounds read low 0.998 | locus YOR001W, strain rrp6, active compounds read low 1 | locus YOR061W, strain CKA2, active compounds read low 1 | locus YOR069W, strain VPS5, active compounds read low 0.988 | locus YOR070C, strain gyp1, active compounds read low 1.01 | locus YOR080W, strain dia2, active compounds read low 0.99 | locus YOR083W, strain WHI5, active compounds read low 0.998 | locus YOR106W, strain vam3, active compounds read low 1.01 | locus YOR136W, strain idh2, active compounds read low 0.983 | locus YOR144C, strain elg1, active compounds read low 0.995 | locus YOR184W, strain ser1, active compounds read low 1 | locus YOR231W, strain MKK1, active compounds read low 1.02 | locus YOR265W, strain rbl2, active compounds read low 0.991 | locus YOR270C, strain vph1, active compounds read low 1.04 | locus YOR290C, strain snf2, active compounds read low 1 | locus YOR316C, strain cot1, active compounds read low 0.99 | locus YPL051W, strain arl3, active compounds read low 0.996 | locus YPL055C, strain LGE1, active compounds read low 1.03 | locus YPL078C, strain atp4, active compounds read low 0.991 | locus YPL106C, strain sse1, active compounds read low 0.984 | locus YPL240C, strain hsp82, active compounds read low 1.01 | locus YPL256C, strain CLN2, active compounds read low 1.01 | locus YPR119W, strain clb2, active compounds read low 1.01 | locus YPR141C, strain kar3, active compounds read low 0.985 | locus YPR163C, strain tif3, active compounds read low 0.995 | locus YPR167C, strain met16, active compounds read low 0.998 | strain wtn01, active compounds read low 0.989
